Read-out in test [1]: Macrophage colony-stimulating factor (MCSF), CSF1 (gene 1435)
Briefly: BSK_CASM3C_MCSF: BioMAP Diversity Plus: CASM3C Assay for Macrophage colony-stimulating factor (MCSF) Biomarker Activity (AID 2283044).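 Further: M-CSF protein amount quantified by ELISA after 24 h exposure.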 To be noted: primary human coronary artery smooth muscle cells; actives raise or lower the signal.

Read-out in test [2]: Low-density lipoprotein receptor (LDLR), LDLR (gene 3949)
Briefly: BSK_CASM3C_LDLR: BioMAP Diversity Plus: CASM3C Assay for Low-density lipoprotein receptor (LDLR) Biomarker Activity (AID 2283045).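 Further: LDLR protein level on the cell surface quantified by ELISA.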 Particulars: primary human coronary artery smooth muscle cells; actives raise or lower the signal.

Read-out in test [3]: Monocyte Chemoattractant Protein-1 (MCP1), CCL2 (gene 6347)
Briefly: BSK_CASM3C_MCP1: BioMAP Diversity Plus: CASM3C Assay for Monocyte Chemoattractant Protein-1 (MCP1) Biomarker Activity (AID 2283046).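 Further: MCP-1 level quantified by ELISA 24 h after dosing.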 Particulars: primary human coronary artery smooth muscle cells; actives raise or lower the signal.

Test [4] in a line: BSK_CASM3C_Proliferation: Cell Proliferation Assessment in the BioMAP Diversity Plus: CASM3C Assay (AID 2283047).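 Further: sulforhodamine B total protein stain as relative cell number at 560 nm; sub-confluent cells exposed 48 h before staining; fitted both ways against DMSO so gain or loss of cell number.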 Particulars: primary human coronary artery smooth muscle cells.
Read-out in test [5]: Monokine induced gamma interferon (MIG), CXCL9 (gene 4283)
The test is described as follows: BSK_CASM3C_MIG: BioMAP Diversity Plus: CASM3C Assay for Monokine induced gamma interferon (MIG) Biomarker Activity (AID 2283048).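 Further: MIG protein level measured by ELISA.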 To be noted: primary human coronary artery smooth muscle cells; actives raise or lower the signal.

Read-out in test [6]: serum amyloid A (SAA), SAA1 (gene 6288)
The test is described as follows: BSK_CASM3C_SAA: BioMAP Diversity Plus: CASM3C Assay for serum amyloid A (SAA) Biomarker Activity (AID 2283049). To be noted: primary human coronary artery smooth muscle cells; actives raise or lower the signal.

Test [7] is described as follows: BSK_CASM3C_SRB: Viability Assessment in the BioMAP Diversity Plus: CASM3C Assay (AID 2283050).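 Further: cells exposed to compound for 24 h.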 To be noted: primary human coronary artery smooth muscle cells.
Read-out in test [8]: Thrombomodulin, THBD (gene 7056)
The test is described as follows: BSK_CASM3C_Thrombomodulin: BioMAP Diversity Plus: CASM3C Assay for Thrombomodulin Biomarker Activity (AID 2283051).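 Further: thrombomodulin protein level measured by ELISA 24 h after dosing.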 Particulars: primary human coronary artery smooth muscle cells; actives raise or lower the signal.

Read-out in test [9]: Tissue Factor, F3 (gene 2152)
The test is described as follows: BSK_CASM3C_TissueFactor: BioMAP Diversity Plus: CASM3C Assay for Tissue Factor Biomarker Activity (AID 2283052).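 Further: cell surface tissue factor protein level read by ELISA.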 To be noted: primary human coronary artery smooth muscle cells; actives raise or lower the signal.

Read-out in test [10]: Interferon-gamma inducible Protein 10 (IP10), CXCL10 (gene 3627)
The test is described as follows: BSK_hDFCGF_IP10: BioMAP Diversity Plus: hDFCGF Assay for Interferon-gamma inducible Protein 10 (IP10) Biomarker Activity (AID 2283053). To be noted: primary human foreskin fibroblasts; actives raise or lower the signal. The method in brief: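 IP-10 levels, quantified by ELISA, are taken from human foreskin fibroblast cultures 24 h after chemical treatment, with DMSO serving as negative control and baseline for bidirectional analysis.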

Read-out in test [11]: Urokinase-type plasminogen activator receptor (uPAR), PLAUR (gene 5329)
The test is described as follows: BSK_CASM3C_uPAR: BioMAP Diversity Plus: CASM3C Assay for Urokinase-type plasminogen activator receptor (uPAR) Biomarker Activity (AID 2283054).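 Further: cell-surface uPAR protein level quantified by ELISA.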 To be noted: primary human coronary artery smooth muscle cells; actives raise or lower the signal.

Read-out in test [12]: Vascular cell adhesion molecule 1 (VCAM1), VCAM1 (gene 7412)
The test is described as follows: BSK_CASM3C_VCAM1: BioMAP Diversity Plus: CASM3C Assay for Vascular cell adhesion molecule 1 (VCAM1) Biomarker Activity (AID 2283055).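 Further: VCAM-1 protein level quantified by ELISA on the cells.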 Particulars: primary human coronary artery smooth muscle cells; actives raise or lower the signal.

Read-out in test [13]: Collagen III, COL3A1 (gene 1281)
The test is described as follows: BSK_hDFCGF_CollagenIII: BioMAP Diversity Plus: hDFCGF Assay for Collagen III Biomarker Activity (AID 2283056). Particulars: primary human foreskin fibroblasts; actives raise or lower the signal. The method in brief: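 Human foreskin fibroblast primary cultures sampled 24 h after dosing; Collagen III quantified by ELISA. Signal fitted bidirectionally against DMSO baseline.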

Read-out in test [14]: Interleukin-8 (IL8), CXCL8 (gene 3576)
Briefly: BSK_hDFCGF_IL8: BioMAP Diversity Plus: hDFCGF Assay for Interleukin-8 (IL8) Biomarker Activity (AID 2283058). Particulars: primary human foreskin fibroblasts; actives raise or lower the signal. The method in brief:
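Primary human foreskin fibroblasts (hDFCGF system) dosed with chemical; IL-8 measured by ELISA 24 hours later. Bidirectional curve fitting relative to DMSO baseline; cytotoxicity tracked in parallel cultures by SRB total protein staining.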

Test [15] can be described thus: BSK_hDFCGF_Proliferation: Cell Proliferation Assessment in the BioMAP Diversity Plus: hDFCGF Assay (AID 2283059).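 Further: curves fitted for both rise and fall of signal versus DMSO baseline.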 Particulars: primary human foreskin fibroblasts. The essentials: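 Steps: dose primary human dermal fibroblasts (foreskin); […] fix in 10% TCA; stain with 0.1% SRB; read 560 nm; fit gain or loss of signal against DMSO.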
Read-out in test [16]: Macrophage colony-stimulating factor (MCSF), CSF1 (gene 1435)
Briefly: BSK_hDFCGF_MCSF: BioMAP Diversity Plus: hDFCGF Assay for Macrophage colony-stimulating factor (MCSF) Biomarker Activity (AID 2283060). To be noted: primary human foreskin fibroblasts; actives raise or lower the signal. The method in brief:
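Human foreskin fibroblast primary cultures; M-CSF measured by ELISA 24 hours after chemical dosing. Bidirectional fitting relative to DMSO, with overt cytotoxicity tracked by parallel SRB total-protein staining (0.1% SRB, 10% TCA fixation, 560 nm).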

A short description of test [17]: BSK_hDFCGF_SRB: Viability Assessment in the BioMAP Diversity Plus: hDFCGF Assay (AID 2283061).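 Further: cells exposed to compound for 24 h before the read.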 To be noted: primary human foreskin fibroblasts. The method in brief: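 Human foreskin fibroblasts in 96-well plates were treated 24 h. Total protein was measured by 0.1% SRB staining after 10% TCA fixation, read at 560 nm. Data were fitted bidirectionally against DMSO.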

Read-out in test [18]: Monokine induced gamma interferon (MIG), CXCL9 (gene 4283)
Briefly: BSK_hDFCGF_MIG: BioMAP Diversity Plus: hDFCGF Assay for Monokine induced gamma interferon (MIG) Biomarker Activity (AID 2283063). Particulars: primary human foreskin fibroblasts; actives raise or lower the signal. The method in brief:
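MIG/CXCL9 measured by ELISA 24 h after dosing primary human skin fibroblasts. Activity fitted in both directions against DMSO controls. Cytotoxicity was checked in parallel cultures by SRB staining read at 560 nm.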

Read-out in test [19]: Matrix Metallopeptidase 1 (MMP1), MMP1 (gene 4312)
The test is described as follows: BSK_hDFCGF_MMP1: BioMAP Diversity Plus: hDFCGF Assay for Matrix Metallopeptidase 1 (MMP1) Biomarker Activity (AID 2283064). To be noted: primary human foreskin fibroblasts; actives raise or lower the signal. The method in brief:
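Primary human foreskin fibroblasts in the hDFCGF system were dosed with test chemical, and MMP1 was measured by ELISA 24 h later. Values come from bidirectional curve fitting against the DMSO baseline.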

Read-out in test [20]: Vascular cell adhesion molecule 1 (VCAM1), VCAM1 (gene 7412)
The test is described as follows: BSK_hDFCGF_VCAM1: BioMAP Diversity Plus: hDFCGF Assay for Vascular cell adhesion molecule 1 (VCAM1) Biomarker Activity (AID 2283065).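 On AC50: VCAM-1 protein level quantified by ELISA after 24 h chemical exposure.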 Particulars: primary human foreskin fibroblasts; actives raise or lower the signal. The method in brief:
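Human foreskin fibroblast primary cells dosed with chemical, VCAM-1 measured by ELISA at 24 h. Bidirectional curve fitting relative to DMSO as negative control/baseline.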

The source holds several records for some structures; these can differ, active in one and inactive in another. The source made the active and inactive calls. How the source made its calls: active means hit-call score of the fitted dose curve at least 0.9, where 1 is the maximum; inactive means score below 0.9.

Consider `O=Nc1ccc(O)cc1`, for which the result in [1], in [2], in [3], in test [4], in test [5] and in [6] was inactive. Moreover, the outcome in test [7], in test [8], in test [9], in [10], in test [11] and in test [12] was inactive. Further, the outcome in test [13], in [14], in [15], in [16], in [17] and in test [18] was inactive. The result in test [19] and in test [20] was inactive.

With `CO[Si](OC)(OC)c1ccccc1`, the result in test [1], in test [2], in test [3], in [4], in [5] and in test [6] was inactive. The result in [7], in [8], in test [9], in test [10], in [11] and in [12] was inactive. Moreover, the result in [13], in test [14], in test [15], in test [16], in [17] and in test [18] was inactive. Also, the result in [19] and in [20] was inactive.

With `CCO[Si](CCCN=C=O)(OCC)OCC`, the outcome in [1], in [2], in test [3], in test [4], in test [5] and in [6] was inactive. Moreover, the result in [7], in test [8], in [9], in test [10], in test [11] and in [12] was inactive. The outcome in test [13], in test [14], in test [15], in test [16], in test [17] and in [18] was inactive. Moreover, the outcome in test [19] and in test [20] was inactive.

Regarding `c1ccc(-c2ccccn2)nc1`, the result in [1], in test [2], in test [3], in test [4], in [5] and in test [6] was inactive. For the same compound, the outcome in [7], in test [8], in test [9], in [10], in [11] and in test [12] was inactive. The result in test [13], in [14], in [15], in [16], in test [17] and in test [18] was inactive. For the same compound, the result in [19] and in test [20] was inactive.

Take `N#[N+]c1ccc2c(S(=O)(=O)[O-])cccc2c1O`: the result in test [1], in test [2], in test [3], in [4], in test [5] and in [6] was inactive. The result in test [7], in test [8], in test [9], in test [10], in test [11] and in test [12] was inactive. For the same compound, the result in test [13], in test [14], in test [15], in [16], in [17] and in test [18] was inactive. Moreover, the result in test [19] and in [20] was inactive.

`COc1ccc2nc(N)sc2c1`: the outcome in [1], in test [2], in test [3], in test [4], in [5] and in test [6] was inactive. Also, the result in [7], in test [8], in test [9], in [10], in [11] and in test [12] was inactive. Besides, the outcome in test [13], in test [14], in test [15], in test [16], in test [17] and in test [18] was inactive. Also, the result in [19] and in test [20] was inactive.

What is called AC50 is the concentration at which the activity in the assay is half-maximal. `C#CC1(O)CC[C@H]2[C@@H]3CCC4=CCCC[C@@H]4[C@H]3CC[C@@]21C` (stereo partly specified): the AC50 in test [1] was 20 µM (active); in test [3] it was 32.1 µM (active); in test [4], 8.11 µM (active); in test [5], 20 µM (active); in test [6], 20 µM (active); in test [7] it was 31 µM (active). In addition, the AC50 was 20 µM (active) in test [8]; 20 µM (active) in test [9]; 34.4 µM (active) in test [10]; 20 µM (active) in [11]; 29.4 µM (active) in [12]; 34.4 µM (active) in test [13]. Also, the AC50 in test [15] was 15.1 µM (active); in [16], 30 µM (active); in test [17], 35.2 µM (active); in test [18] it was 35 µM (active); in [19], 37.5 µM (active); in test [20], 37.5 µM (active). In addition, the result in test [2] and in test [14] was inactive.

Regarding `CN1C(=O)N(C)C(O)C1O` (stereo unspecified), the outcome in test [1], in test [2], in [3], in [4], in test [5] and in test [6] was inactive. Also, the result in test [7], in test [8], in test [9], in test [10], in test [11] and in [12] was inactive. Also, the outcome in test [13], in test [14], in test [15], in test [16], in [17] and in test [18] was inactive. Further, the result in [19] and in [20] was inactive. In addition, the AC50 in [12] was 0.179 µM (active).

`CCCCCCCCc1ccc(Nc2ccc(CCCCCCCC)cc2)cc1`: the result in test [1], in test [2], in [3], in [5], in [6] and in test [7] was inactive. The result in test [8], in test [9], in [10], in [11], in test [12] and in test [13] was inactive. The outcome in [14], in test [15], in test [16], in test [17], in test [18] and in test [19] was inactive. Moreover, the result in test [20] was inactive. Further, the AC50 in [4] is 14.9 µM (active).

The record behind these values is PubChem BioAssay (EPA / NIEHS).
